A short description of test [1]: NCI Yeast Anticancer Drug Screen. Data for the rad50 strain (AID 155).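 Also: 0% = growth of vehicle-only cultures of the same strain.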 As to conditions: S. cerevisiae rad50 strain growth inhibition; at 50.0 µM; stronger effect = higher value. The essentials: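 Yeast carrying a defined DNA repair defect were exposed to test compounds, and growth was compared with vehicle-treated controls to give percent inhibition.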
Test [2] is described as follows: NCI Yeast Anticancer Drug Screen. Data for the mec2-1 strain (AID 157). The conditions noted are these: S. cerevisiae mec2-1 strain, at 50.0 µM, stronger effect = higher value. The method in brief:
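Each compound was tested on mec2-1 yeast, a strain altered in DNA damage repair or cell cycle control. Growth inhibition is reported relative to vehicle.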

The nature of test [3]: NCI Yeast Anticancer Drug Screen. Data for the sgs1 mgt1 strain (AID 161).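 Also: 0% = growth of cultures given vehicle only.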 As to conditions: S. cerevisiae sgs1 mgt1 strain, at 50.0 µM, stronger effect = higher value. The essentials:
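Inhibition of yeast growth, normalised to vehicle-treated controls, is reported for a strain bearing genetic alterations in DNA damage repair.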

A short description of test [4]: NCI Yeast Anticancer Drug Screen. Data for the cln2 rad14 strain (AID 165).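 Also: 0% = growth equal to vehicle treated cultures.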 The conditions noted are these: S. cerevisiae cln2 rad14 strain, at 50.0 µM, stronger effect = higher value. The essentials:
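Test compounds were added to cln2 rad14 yeast cultures; inhibition of growth was then determined by comparison with vehicle treatment.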

Test [5] is described as follows: NCI Yeast Anticancer Drug Screen. Data for the bub3 strain (AID 167). As to conditions: S. cerevisiae bub3 mutant strain, at 50.0 µM, stronger effect = higher value. The method in brief:
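Compounds were applied to a genetically altered yeast strain carrying a cell-cycle control defect. Growth inhibition was scored against vehicle-treated controls.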

The nature of test [6]: NCI Yeast Anticancer Drug Screen. Data for the mlh1 rad18 strain (AID 175). The conditions noted are these: S. cerevisiae mlh1 rad18 strain growth inhibition; at 50.0 µM; stronger effect = higher value. The method in brief:
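Inhibition values reflect reduced growth of mutant yeast versus vehicle-treated controls following compound exposure; the mutations affect DNA damage repair.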

SMILES strings stand for the structures. Compounds without any hit were thinned out: in the full panel of roughly 79,000, 15% have a hit. Values without a mark were called inactive. Active and inactive are the calls of the source. Rule as the data show it: active = growth inhibition above about 70%; inactive = the rest.

`C=C(Cl)/C(=C\Cl)CCC(Cl)C(C)C` (stereo unspecified) (tested in a mixture with another compound): the growth inhibition in test [1] is 68.5%; in test [2], 78% (active); in test [3], 91% (active); in test [4], 72% (active); in test [5] it was 90.8% (active); in test [6], 89.3% (active).

Take `CC(=O)c1cccc(C(C)=O)n1`: the growth inhibition in test [1] was -24.2%; in test [2] it was -36.1%; in test [3], -35.9%; in test [4], 18.1%; in test [5], -19.8%; in test [6], 9.6%.

As for `COc1ccc(CCCNC(=O)c2cc(OC)c(OC)cc2CCO)cc1OC`, the growth inhibition was 18.9% in test [1]; 15.1% in test [2]; -45.5% in test [3]; -9.6% in test [4]; -31.2% in test [5]; -11.8% in test [6].

In the case of `O=c1[nH][nH]c(=O)c2nc3c(nc12)c1nc2c(=O)[nH][nH]c(=O)c2nc1c1nc2c(=O)[nH][nH]c(=O)c2nc31`, the growth inhibition in test [1] is -1.6%; in test [2] it was 21.4%; in test [3], 21.1%; in test [4], -2.55%; in test [5], -11.1%; in test [6] it was 8.2%.

For the compound `Cc1cccc(CBr)c1-c1c(C)cccc1CBr`, the growth inhibition in test [1] is -19.2%; in test [2], 10.8%; in test [3], 10.1%; in test [4], -31.1%; in test [5] it was 27.6%; in test [6] it was -0.65%.

For `COC(=O)C1OC(Sc2ncnc3nc[nH]c23)C(O)C(O)C1O` (stereo unspecified), the growth inhibition is 3.15% in test [1]; 1.6% in test [2]; -0.85% in test [3]; 17.4% in test [4]; 7.3% in test [5]; 4.9% in test [6].

Take `Nc1ccc(N)c2cc(S(=O)(=O)O)ccc12`: the growth inhibition in test [1] was 3.85%; in test [2], -4.8%; in test [3] it was -5.1%; in test [4], 6.4%; in test [5] it was -16.2%; in test [6], 7.9%.

With `C/C(=C\C(=O)c1ccccc1)c1ccccc1`, the growth inhibition in test [1] is 17.3%; in test [2], -5.8%; in test [3], -20.9%; in test [4] it was -16.6%; in test [5], 12.2%; in test [6], 57%.

As to `CC(=O)CCC(=O)CCC(C)=O`, the growth inhibition in test [1] is -0.05%; in test [2], 30.4%; in test [3] it was 6.05%; in test [4], -1.85%; in test [5], 29.1%; in test [6], -2.7%.

Turning to `Cn1c(N)cc(=O)nc1N`, the growth inhibition is -7.55% in test [1]; 2.05% in test [2]; 6.2% in test [3]; 10.7% in test [4]; -1% in test [5]; 8.2% in test [6].

For the compound `COC(=O)CCCC(=O)O`, the growth inhibition in test [1] was 4.4%; in test [2], -5.2%; in test [3], -2.6%; in test [4], -15.4%; in test [5] it was 2.9%; in test [6], 8.25%.

`C=C(CCCC(=C)C(N)=O)C(N)=O`: the growth inhibition in test [1] is -14.4%; in test [2], -14.5%; in test [3], -12.1%; in test [4], 2.55%; in test [5], -0.85%; in test [6], -27.4%.

Turning to `NNC(=O)CC(N)C(N)=O` (stereo unspecified), the growth inhibition was -4.1% in test [1]; 3.5% in test [2]; -3.25% in test [3]; 13.3% in test [4]; 27.4% in test [5]; 16.5% in test [6].

Take `CCSc1cc2c(cc1O)CC[C@@H]1[C@@H]2CC[C@]2(C)[C@@H](O)CC[C@@H]12`: the growth inhibition in test [1] is -6.6%; in test [2], -18.1%; in test [3], -6.95%; in test [4], -7.5%; in test [5], 22.4%; in test [6] it was -27.6%.

Consider `COC(=O)C1CCC(=O)N1C(c1ccc(OC)cc1)c1ccc2c(c1)OCO2` (stereo unspecified), for which the growth inhibition in test [1] was -0.1%; in test [2], 20.9%; in test [3], 11.1%; in test [4] it was 11.7%; in test [5], 31.5%; in test [6], 34%.

Consider `Cc1nc2c(c(-c3ccc(Cl)cc3)n1)Cc1c(ccc3ccccc13)O2`, for which the growth inhibition in test [1] was -15.4%; in test [2], -5.9%; in test [3], -9.2%; in test [4], -0.1%; in test [5], -28.8%; in test [6], -19%.

In the case of `COc1ccc(CCC(=O)O)c(C(CC(=O)O)C(=O)O)c1OS(=O)(=O)c1ccc(C)cc1` (stereo unspecified), the growth inhibition in test [1] was -21.2%; in test [2], -30.3%; in test [3], -40.5%; in test [4], 6.05%; in test [5], -33.3%; in test [6] it was -21.6%.

Take `C=CCc1cc(C(C)=O)ccc1O`: the growth inhibition in test [1] was 2.75%; in test [2], -14.5%; in test [3], -9.75%; in test [4], -19.2%; in test [5], -8.95%; in test [6] it was -11.7%.

As to `CCOC(=O)/C(O)=C/c1cc(=O)n(C)c2ccccc12`, the growth inhibition in test [1] was -6.6%; in test [2] it was 10.7%; in test [3], -5.8%; in test [4], -21.8%; in test [5], -9.9%; in test [6], -17.4%.

With `NCC=C1C2CC3CC(C2)CC1C3`, the growth inhibition in test [1] was 1.9%; in test [2], -7.25%; in test [3] it was 1.4%; in test [4], -26.4%; in test [5], -13.7%; in test [6], 12.6%.

As to `CCC1CC/C(=N\Nc2ccc([N+](=O)[O-])cc2[N+](=O)[O-])c2ccc3c(C)ccc(C)c3c21` (stereo unspecified), the growth inhibition in test [1] is -1%; in test [2], 7.25%; in test [3], -8.7%; in test [4], -14.2%; in test [5] it was -2.5%; in test [6] it was 6.8%.

The values above are taken from PubChem BioAssay (NCI).
